Bioassay records as filed in PubChem.
Rows were chosen to be rich in hits. Some 10% of all compounds tested hit in one or more screens of this group.
JMJD2A Tudor – inhibitors of human JMJD2A Tudor domain | AlphaScreen JMJD2A-Tudor / H3K4me3 peptide binding | Potency, µM (highest dose often 114 µM), hits mostly inhibitors | 4.4% of 390,000 active | AID 504339; further: nearly all actives have a fitted effect of over 50% in size
GLS inh – inhibitors of human glutaminase (GLS); O94925; GLS enzymatic activity, qHTS titration; Potency, µM (top dose mostly 45.5 µM), usual class: inhibitors; 0.21% of 410,000 active; AID 624170
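Glutamate formation by hKGA was monitored fluorometrically using coupled glutamate oxidase, HRP and Amplex Red. Substrate was added as 1 mM L-glutamine solution; incubation was 30 min at RT after an initial read.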
G9a inh – blocks human histone lysine methyltransferase G9a; G9a H3K9 monomethylation, AlphaScreen, 2 h; Potency, µM (highest dose often 102 µM), actives largely listed as inhibitors; Q96KQ7; 8.8% of 350,000 active; AID 504332; further: nearly all actives have a fitted effect of over 75% in size
Target sequence (Q96KQ7 913-1193 limits assumed): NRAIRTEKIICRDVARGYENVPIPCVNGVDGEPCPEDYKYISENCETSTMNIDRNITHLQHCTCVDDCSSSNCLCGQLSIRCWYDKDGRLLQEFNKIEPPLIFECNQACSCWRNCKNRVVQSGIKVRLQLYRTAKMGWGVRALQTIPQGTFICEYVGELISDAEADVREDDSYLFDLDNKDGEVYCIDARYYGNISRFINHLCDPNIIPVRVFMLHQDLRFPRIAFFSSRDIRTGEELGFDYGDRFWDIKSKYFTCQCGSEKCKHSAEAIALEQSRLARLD
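Step 1: enzyme (final 20 nM) with compound, 15 min RT. Step 2: substrate peptide 500 nM and SAM 20 uM, 2 h RT. Step 3: anti-H3K9me1 antibody and AlphaScreen beads, 10 min, then plate read.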
BAZ2B block – blocks human BAZ2B | Q9UIF8 | AlphaScreen BAZ2B-H3K14Ac peptide displacement | Potency, µM (titrated, usually from 114 µM), usual class: inhibitors | 4.4% of 360,000 active; further: nearly all actives have a fitted effect of over 60% in size
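BAZ2B 50 nM plus b-H3(5-23)K14Ac 50 nM, PBS pH 7.4/0.01% Tween-20, 30 min RT; compound added (max 110 uM), 30 min RT; streptavidin donor/Ni-chelate acceptor beads 10 ug/mL final, 20 min dark; AlphaScreen read.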
HP1b chromo inh – blocks HP1-beta chromodomain binding to methylated histone tails | AID 540317 | P83916 | 0.56% of 390,000 active | Potency, µM (top dose mostly 114 µM), most hits filed as inhibitors | AlphaScreen HP1-beta / biotin-H3K9me3 peptide binding; further: nearly all actives have a fitted effect of over 70% in size
Target sequence (P83916 whole entry, looked up): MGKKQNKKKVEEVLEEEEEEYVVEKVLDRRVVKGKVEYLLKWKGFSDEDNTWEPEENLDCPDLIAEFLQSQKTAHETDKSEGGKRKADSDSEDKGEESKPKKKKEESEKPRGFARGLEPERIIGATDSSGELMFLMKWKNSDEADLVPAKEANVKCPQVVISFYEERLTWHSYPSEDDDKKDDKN
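HP1-beta protein (50 nM final) preincubated 30 min at room temperature with biotinylated H3(1-18)K9me3 peptide (50 nM) in PBS pH 7.4, 0.01% Tween-20, then compound added for 30 min. AlphaScreen streptavidin donor/nickel chelate acceptor beads (10 ug/mL final), 30 min dark, luminescence read.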
Each line names hits and unclear results; the compound was inactive in the other large screens. The call rests on the fitted dose curve; in most records, active means well fitted curve in the direction sought with a large enough effect; inconclusive means small, poorly fitted or top-dose-only effect, or another doubt; inactive means no such curve, though single readings can be large; an effect the other way counts as inactive or inconclusive.

CC(C)N1CCc2c(sc(NC(=O)c3ccc(S(=O)(=O)N4CCCCC4C)cc3)c2C(N)=O)C1 (stereo unspecified)	BAZ2B block 50.1µM
O=C(O)CCCN1C(=O)/C(=C\c2ccc(-c3nc4ccccc4s3)o2)SC1=S	GLS inh inconclusive, BAZ2B block 7.9µM, HP1b chromo inh 18µM (no result: G9a inh)
CCOC(=O)c1csc(-c2csc(CCNC(=O)c3ccccc3)n2)n1	none (no result: JMJD2A Tudor, G9a inh, BAZ2B block, HP1b chromo inh)
O=S(=O)(c1cccc(C(F)(F)F)c1)N1CCC(c2cc(-c3cccc4ccccc34)n[nH]2)CC1	JMJD2A Tudor 40µM, BAZ2B block inconclusive
CCOc1ccc(NC(=S)NCCCN2CCN(c3ccc(OC)cc3)CC2)cc1	JMJD2A Tudor inconclusive, G9a inh 39.8µM, BAZ2B block 35.5µM
Cc1cccc(/C(N)=N/OC(=O)N2c3ccccc3Sc3ccccc32)c1	JMJD2A Tudor inconclusive, G9a inh inconclusive, BAZ2B block inconclusive
Cc1ccc(C)c(N2CCN(S(=O)(=O)c3ccc(F)c(C(=O)Nc4ccc(Cl)cc4Cl)c3)CC2)c1	none
Cc1cc(OCC(=O)Nc2ccncc2)ccc1Cl	BAZ2B block inconclusive (no result: G9a inh)
CC(=O)n1nc(-c2ccccc2)nc1NCc1ccc(N(C)C)cc1	JMJD2A Tudor 35.5µM, BAZ2B block 25.1µM, HP1b chromo inh inconclusive
COc1ccc2nc(NC(=O)CSc3n[nH]c(N)n3)sc2c1	G9a inh 56.2µM
COc1ccc(/C=C/C(=O)Nc2nc(N)n(-c3ccccc3)n2)cc1	BAZ2B block 50µM
Cc1ccc(NC(=O)Nc2ccc3c(c2)C(=O)OC3)cc1Cl	none (no result: G9a inh)
CC1(C(=O)NS(=O)(=O)C2CC2)CCCN(C(=O)c2c(F)cccc2F)C1 (stereo unspecified)	none (no result: JMJD2A Tudor, G9a inh, BAZ2B block, HP1b chromo inh)
COc1ccc(N2CCN(CC(O)COc3cc(C)cc(C)c3)CC2)cc1 (stereo unspecified)	JMJD2A Tudor inconclusive, G9a inh 39.8µM, BAZ2B block 39.8µM
Cc1ccc(-n2cnc3cc(C(=O)NCc4ccc(F)cc4)ccc32)c(C)c1	JMJD2A Tudor inconclusive
N#Cc1ccsc1NC(=O)CN1CCN(c2ccccc2)CC1	none
CCc1ccccc1NC(=O)Nc1c[nH]c(=O)[nH]c1=O	none
COc1cccc(OCC(O)CO)c1 (stereo unspecified)	none
CC(/C=C/c1ccc(Cl)o1)=C\C(=O)O	G9a inh 50.1µM, BAZ2B block inconclusive
Cc1cc(NC(=O)CSCC(=O)Nc2cc(Cl)ccc2N2CCN(C)CC2)no1	none
S=c1[nH]nc(-c2cc(-c3ccccc3)n[nH]2)n1/N=C/c1ccccc1	JMJD2A Tudor 56µM
C(=N\N1CCN(Cc2ccccc2)CC1)/c1cccs1	JMJD2A Tudor inconclusive, G9a inh inconclusive, BAZ2B block inconclusive
COc1ccc(C)cc1NC(=O)C1CCCCN1S(=O)(=O)c1ccccc1 (stereo unspecified)	none (no result: G9a inh, BAZ2B block)
CC1CCN(CCCCOc2ccc(C(C)(C)C)cc2)CC1	JMJD2A Tudor 20µM, G9a inh 40µM, BAZ2B block inconclusive, HP1b chromo inh inconclusive
O=C(c1ccc(-c2ccc([N+](=O)[O-])cc2)o1)N1CCCC(C(F)(F)F)C1 (stereo unspecified)	JMJD2A Tudor inconclusive, G9a inh 14.1µM, BAZ2B block inconclusive, HP1b chromo inh inconclusive
O=P(c1ccccc1)(c1ccccc1)c1cc(S(=O)(=O)O)ccc1O	JMJD2A Tudor 39.8µM, G9a inh 35.5µM, BAZ2B block 50.1µM, HP1b chromo inh 35.5µM
Cc1cccc2sc(N(CCCN(C)C)C(=O)c3ccc4ncsc4c3)nc12	JMJD2A Tudor inconclusive, G9a inh 31.6µM
CCN(CC)c1ccc(NC(=O)c2cccc(C)c2OC)c(C)c1	JMJD2A Tudor 39.8µM, G9a inh 3.55µM, BAZ2B block 35.5µM, HP1b chromo inh inconclusive
O=S(=O)(c1ccc2c(c1)OCCO2)N1CCN(S(=O)(=O)c2ccc(F)cc2F)CC1	none (no result: GLS inh, G9a inh, BAZ2B block, HP1b chromo inh)
COc1cccc(CNC(C)C(=O)Nc2ccc3c(c2)OCCO3)c1 (stereo unspecified)	JMJD2A Tudor 3.16µM, G9a inh 44.7µM, BAZ2B block inconclusive, HP1b chromo inh inconclusive
O=C1CCc2cc(S(=O)(=O)Nc3ccc(Cl)cc3)ccc2N1	none (no result: GLS inh, G9a inh, BAZ2B block, HP1b chromo inh)
O=[N+]([O-])c1ccc(N2CCN(CCO)CC2)c2ncccc12	none
CCCNC(=S)Nc1ccc2nc(-c3ccccn3)c(-c3ccccn3)nc2c1	G9a inh 13µM
CCN(CCCNC(=O)C1CCN(S(=O)(=O)CC)CC1)c1cccc(C)c1	G9a inh inconclusive
CC(Sc1nc(N)c2c3c(sc2n1)CSC(C)(C)C3)C(=O)Nc1ccccc1 (stereo unspecified)	JMJD2A Tudor 11.2µM, GLS inh inconclusive, HP1b chromo inh inconclusive
Cc1cccc(-c2nsc(SCC(=O)N3CCCC3)n2)c1	G9a inh 40µM
